Screens (PubChem BioAssay)
miR-21 act: qHTS Assay for Modulators of miRNAs and/orActivators of miR-21 | 340,000 tested, under 10 active | AID 2288, 2010 | Potency, µM (series often up to 38.3 µM), for inactives: at the highest dose activity change, positive = activation, usual class: activators | HeLa miR-21 FLuc reporter, luciferase, 48 h;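 further: % of control where 0% means no effect; miR-21 action dims this reporter so a rising signal means less miR-21 action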
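Luminescence from a firefly luciferase reporter carrying a miR-21 binding site downstream, stably expressed under a CMV promoter in HeLa cells that make miR-21 endogenously, reports miRNA modulation after 48 h compound exposure up to approximately 40uM final.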
DT40 TDP1 no CPT: qHTS for Inhibitors of human tyrosyl-DNA phosphodiesterase 1 (TDP1): qHTS in cells in absence of CPT; Potency, µM (series often up to 46.2 µM), without a hit: at the highest dose activity change, negative = growth inhibition, actives largely listed as inhibitors; AID 686978, 2013; DT40 Tdp1-/- hTDP1 cells, no CPT, ATP luminescence, 48 h; 420,000 compounds, 15% hits; further: potency means the concentration at half of the fitted maximal effect; on the % scale 0 is the no-effect control and ±100 the full control effect; nearly all actives have a fitted effect of over 55% in size
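Growth kinetics read by CellTiter-Glo luminescence after ≥48 hr at 37 °C. Cells: DT40 Tdp1-/- stably carrying human TDP1, 400 per well, compound exposure in the absence of CPT (DMSO vehicle).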
uPA surface inh: qHTS for Inhibitors of Cell Surface uPA Generation | cell surface uPA generation assay, qHTS | Potency, µM (series often up to 38.3 µM), without a hit: top-dose activity change, negative = inhibition, hits mostly inhibitors | 330,000 compounds, 0.31% hits | AID 540303, 2011; active means well fitted inhibition curve with a large enough effect; inconclusive means small, poorly fitted or top-dose-only effect; inactive means no such curve, though single readings can be large or run the other way; tested in mouse RAW 264.7 cells; further: potency means the concentration at half of the fitted maximal effect; on the % scale 0 is the no-effect control and ±100 the full control effect; nearly all actives have a fitted effect of over 55% in size
TDP1 block: qHTS Assay for Inhibitors of Tyrosyl-DNA Phosphodiesterase (TDP1) | Tyrosyl-DNA phosphodiesterase 1 (Homo sapiens), Q9NUW8 | recombinant TDP1, AlphaScreen DNA substrate cleavage | Potency, µM (doses to about 130 µM), for the others: top-dose activity change, negative = inhibition, most hits filed as inhibitors | 350,000 compounds, 0.28% hits | AID 485290, 2010; further: potency means the concentration at half of the fitted maximal effect; on the % scale 0 is the no-effect control and ±100 the full control effect; nearly all actives have a fitted effect of over 40% in size
Target sequence (Q9NUW8 whole entry, looked up): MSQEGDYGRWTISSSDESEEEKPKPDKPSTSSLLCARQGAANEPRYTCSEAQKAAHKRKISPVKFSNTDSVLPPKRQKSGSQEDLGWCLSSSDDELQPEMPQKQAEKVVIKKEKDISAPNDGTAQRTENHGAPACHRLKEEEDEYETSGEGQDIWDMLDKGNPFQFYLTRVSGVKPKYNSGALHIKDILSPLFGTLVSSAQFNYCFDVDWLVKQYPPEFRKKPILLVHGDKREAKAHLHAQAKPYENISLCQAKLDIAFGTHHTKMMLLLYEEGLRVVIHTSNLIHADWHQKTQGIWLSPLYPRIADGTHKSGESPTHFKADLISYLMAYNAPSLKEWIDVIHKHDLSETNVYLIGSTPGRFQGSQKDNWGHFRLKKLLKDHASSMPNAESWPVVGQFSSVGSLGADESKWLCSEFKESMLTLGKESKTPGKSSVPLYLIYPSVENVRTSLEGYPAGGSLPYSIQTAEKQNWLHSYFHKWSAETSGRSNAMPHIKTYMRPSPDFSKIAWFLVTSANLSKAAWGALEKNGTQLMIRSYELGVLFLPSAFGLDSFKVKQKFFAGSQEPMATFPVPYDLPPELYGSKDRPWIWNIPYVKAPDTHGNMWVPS
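Signal: AlphaScreen proximity between streptavidin donor and anti-FITC acceptor beads on intact substrate. Reaction: Tdp1 1 nM, substrate 15 nM final, 5 min RT after 15 min compound preincubation.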
DT40 TDP1 CPT: qHTS for Inhibitors of human tyrosyl-DNA phosphodiesterase 1 (TDP1): qHTS in cells in presence of CPT; chicken DT40 Tdp1-/-;hTDP1 cells + 20 nM CPT, ATP luminescence, 48 h; Potency, µM (titrated, usually from 46.2 µM), for inactives: at the top dose activity change, negative = growth inhibition, hits mostly inhibitors; 420,000 compounds, 12% hits; AID 686979, 2013; further: potency means the concentration at half of the fitted maximal effect; on the % scale 0 is the no-effect control and ±100 the full control effect; nearly all actives have a fitted effect of over 55% in size
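Cell growth measured by CellTiter-Glo luminescence after a minimum 48 h, 37 C compound exposure with 20 nM CPT in Tdp1-knockout DT40 cells stably expressing hTDP1, seeded 400/well; qHTS titration format.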
The depositor's hits bear a star; ? = inconclusive; / = not tested or not shown; [ ] = another dose, or the depositor's remark. Rows were chosen to be rich in hits. Some 16% of all compounds tested hit in one or more screens of this group. Unless noted, the call rests on the fitted dose curve; in most records, active means well fitted curve in the direction sought with a large enough effect; inconclusive means small, poorly fitted or top-dose-only effect, or another doubt; inactive means no such curve, though single readings can be large; an effect the other way counts as inactive or inconclusive.

SMILES | miR-21 act | DT40 TDP1 no CPT | uPA surface inh | TDP1 block | DT40 TDP1 CPT
CN1CCn2cnc(C(=O)N3CCN(c4ccccc4)CC3)c2C1=O | / | -1% | / | / | 2%
O=C(CCCn1c(=O)[nH]c2ccccc2c1=O)Nc1ccc(F)cc1 | -11% | -10% | 6% | 0% | -18%
CC(=O)Oc1ccc(C2(c3ccc(OC(C)=O)cc3)Oc3ccccc3NC2=O)cc1 | / | 19µM* | / | / | ?
CN(CC(=O)Nc1cc(Cl)ccc1-n1cncn1)Cc1ccccc1N1CCOCC1 | / | ? | / | / | 23µM*
CCc1c(C)nc2ncnn2c1N1CCC(C(=O)Nc2ccc(C)cc2)CC1 | 27% | 15µM* | -15% | 3% | 21µM*
CCn1c(=O)c(=O)[nH]c2cc(C(=O)NC3CCCc4ccccc43)ccc21 (centres undefined) | 15% | ? | -13% | 4% | ?
COc1cc2c(=O)c(C(=O)c3ccc(F)cc3)cn(Cc3cccc(F)c3)c2cc1OC | 1% | 16µM* | / | 6% | 21µM*
CS(=O)(=O)CCCCN=C=S | / | 18µM* | / | -4% | ?
COc1ccc(NC(=O)c2ccc(-c3ccc([N+](=O)[O-])cc3)o2)cc1OC | 7% | 16µM* | -7% | 7% | 13µM*
Cc1csc(SCC(=O)NC(C)C2CC3CCC2C3)n1 (centres undefined) | / | -20% | -7% | 7% | -5%
Cc1ccc(-c2nnc(SCCC(=O)Nc3ccccc3)n2C)cc1 | / | -16% | / | / | -24%
COc1ccccc1CC(=O)NC1CCCCCC1 | -4% | 1% | ? | / | -4%
Cc1cc2c(cc3c(SCC(=O)Nc4ccc(Cl)cc4F)nncn32)o1 | 0% | -77% | / | 5% | ?
COc1ccc(C(=O)NCCOc2cccc(Oc3ccccc3)c2)cc1OC | / | 12µM* | 8% | 1% | ?
CN(C)S(=O)(=O)N1CCC(Oc2ccc(C(=O)NCc3cnn(C)c3)cc2)CC1 | 6% | 21µM* | / | 4% | -21%
O[C@H]1CN(CC2CCCCC2)[C@@H](c2ccc(Cl)cc2)C[C@@H]1n1cc(-c2ccc(F)cc2)nn1 | / | 21µM* | / | / | ?
COc1ncccc1C(=O)N1CCCC(N2CCN(c3ccc(F)cc3)CC2)C1 (centres undefined) | / | ? | 4% | / | ?
O=C(/C=C/c1ccc(-c2ccccc2)o1)c1ccccc1 | -60% | ? | -8% | 3% | ?
CCC(C(=O)Nc1ccccn1)c1ccccc1 (centres undefined) | / | -12% | -1% | / | 0%
CCCC[C@]12Cc3cc(OC)c(OC)cc3C(O1)C1=C(O2)C(=O)c2ccccc2C1=O | -6%[7.66 µM] | / | / | / | /
COc1ccc(CCNC(=O)CCc2cn(Cc3ccccc3Cl)c3ccccc23)c(OC)c1 | -2% | 16µM* | / | 10% | ?
S=c1[nH]nc(-c2ccc3ccccc3n2)n1-c1cc(Cl)cc(Cl)c1 | -15% | 16µM* | -3% | -3% | ?
CC(C)C[C@H](NC(=O)c1nc[nH]c1C(=O)N[C@@H](CC(C)C)C(=O)OCc1ccccc1)C(=O)OCc1ccccc1 | 6% | 26µM* | ? | / | 23µM*
CC(=O)N1CCc2cc(S(=O)(=O)NCCC(=O)NC3CCCCCC3)ccc21 | -4% | -20% | 3% | 1% | -23%
CCN(CCCNC(=O)c1cn(CC)c2ccc(S(=O)(=O)N(C)C)cc2c1=O)c1cccc(C)c1 | -4% | ? | -1% | 10% | ?
SMILES | miR-21 act | DT40 TDP1 no CPT | uPA surface inh | TDP1 block | DT40 TDP1 CPT
CCCCN(CC)CCCn1cnc2c([nH]c3ccc(Cl)cc32)c1=O | 2% | 21µM* | / | -3% | 21µM*
Cc1ccc(C2CC(=O)c3cnc(N4CC(C)CC(C)C4)nc3C2)cc1 (centres undefined) | 0% | / | / | 3% | /
CCN(CC)C(=O)Cn1c(=O)n(-c2ccc(C)c(C)c2)c(=O)c2c(C)c(C(=O)N(CC)CC)sc21 | -2% | -3% | / | 8% | -13%
CC(C)(C)NC(=O)COC(=O)c1ccc(Cl)c(S(N)(=O)=O)c1 | 1% | 0% | -3% | -3% | 6%
CC(CC12CC3CC(CC(C3)C1)C2)NCc1ccccc1O (centres undefined) | 11% | 16µM* | ? | / | 15µM*
COc1ccc(CNc2ccnc(-c3ccccc3Cl)n2)c(OC)c1 | / | 23µM* | / | / | ?
COc1ccccc1Nc1nc(-c2ccccc2O)nc2ccccc12 | -1% | ? | -4% | 7% | ?
COc1ccc(-c2nc3ccccc3o2)cc1NC(=O)COc1ccc(C)c(C)c1 | -21% | / | / | -3% | /
CC(CNC(=O)CCCn1c(=O)c2cccn2c2ccccc21)c1ccccc1 (centres undefined) | -5% | ? | / | -3% | ?
COc1ccc(OC)c2sc(NNC(=O)C3COc4ccccc4O3)nc12 (centres undefined) | 2% | ? | 28% | -2% | 15µM*
CCn1c(C)c(C2=CCN(S(=O)(=O)c3ccc(C)cc3)CC2)c2ccccc21 | 0% | 18µM* | -5% | 4% | ?
FC(F)(F)c1ccc(-c2noc(CN3CCCN(C4CCCCC4)CC3)n2)cc1 | -2% | 21µM* | 10% | -3% | 21µM*
Cc1ccc(S(=O)(=O)Nc2ccc3[nH]c(=O)sc3c2)cc1C | 4% | 16µM* | / | 4% | ?
CCOC(=O)Nc1ccc2nc3n(c(=O)c2c1)CCCCC3 | -45% | -14% | -4% | 3% | ?
O=C(NCC(c1ccc2c(c1)OCO2)N1CCOCC1)c1c(F)cccc1F (centres undefined) | -10% | -11% | / | 3% | -15%
CC(C)N1CCC1(C)C(=O)Nc1ccc(-n2cccc2)cc1 (centres undefined) | / | ? | / | / | 15µM*
COc1ccc(CNC(=O)Nc2cn(CC(C)C)c(=O)c3ccccc23)c(OC)c1 | -6% | ? | / | 0% | -27%
